# Sampled rows, rich in hits. Any-hit rate of the full collection: about 19%.
# TDP1 inh: qHTS Assay for Inhibitors of Tyrosyl-DNA Phosphodiesterase (TDP1) | hit rate 0.28% among 350,000 | Tyrosyl-DNA phosphodiesterase 1 (Homo sapiens), Q9NUW8 | Potency, µM (highest dose often 130 µM), for inactives: at the highest dose activity change, negative = inhibition, actives largely listed as inhibitors | AID 485290, 2010 | recombinant TDP1, AlphaScreen DNA substrate cleavage; note: potency is the fitted concentration of half-maximal effect; nearly all actives have a fitted effect of over 40% in size
# Target sequence (Q9NUW8 whole entry, looked up): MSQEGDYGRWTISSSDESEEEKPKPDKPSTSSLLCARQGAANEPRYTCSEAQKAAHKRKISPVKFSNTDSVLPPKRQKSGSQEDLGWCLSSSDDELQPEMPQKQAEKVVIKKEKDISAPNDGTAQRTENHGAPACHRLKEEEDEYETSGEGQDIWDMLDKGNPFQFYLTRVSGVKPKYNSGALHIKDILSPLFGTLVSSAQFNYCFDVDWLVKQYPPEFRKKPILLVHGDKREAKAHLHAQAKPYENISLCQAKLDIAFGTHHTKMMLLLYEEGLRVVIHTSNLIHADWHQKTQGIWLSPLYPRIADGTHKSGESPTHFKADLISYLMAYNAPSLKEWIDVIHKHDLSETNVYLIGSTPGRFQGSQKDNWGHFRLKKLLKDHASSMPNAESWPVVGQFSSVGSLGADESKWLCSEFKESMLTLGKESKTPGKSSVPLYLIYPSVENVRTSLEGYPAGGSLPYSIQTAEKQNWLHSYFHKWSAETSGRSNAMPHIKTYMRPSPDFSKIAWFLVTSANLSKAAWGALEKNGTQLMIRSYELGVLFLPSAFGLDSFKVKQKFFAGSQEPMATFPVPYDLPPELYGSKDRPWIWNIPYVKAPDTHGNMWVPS
#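 Steps: enzyme plus compound, 15 min RT; add biotin/phosphotyrosine-FITC oligonucleotide (15 nM final), react 5 min; add donor/acceptor beads (10 ug/ml final), 10 min; read AlphaScreen. Tdp1 at 1 nM final.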
# DT40 TDP1 no CPT: qHTS for Inhibitors of human tyrosyl-DNA phosphodiesterase 1 (TDP1): qHTS in cells in absence of CPT; hit rate 15% among 420,000; DT40 Tdp1-/- hTDP1 cells, no CPT, ATP luminescence, 48 h; Potency, µM (titrated, usually from 46.2 µM), without a hit: at the top dose activity change, negative = growth inhibition, usual class: inhibitors; note: potency is the fitted concentration of half-maximal effect; nearly all actives have a fitted effect of over 55% in size
#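 Cells were dispensed at 400 per well, compounds added by pin tool, plates incubated ≥48 hr at 37 °C, then CellTiter-Glo added for 30 min at room temperature before luminescence reading. Line: DT40 Tdp1-/- complemented with hTDP1; camptothecin omitted.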
# IL-1B inflam inh: qHTS for Inhibitors of Inflammasome Signaling: IL-1-beta AlphaLISA Primary Screen; THP-1 LPS/ATP IL-1B secretion, AlphaLISA, 16 h; stronger effect = lower value; activity change, % at 57.5 µM; hit rate 4.7% among 360,000; AID 743279, 2014; in the data active = activity change below about -50%; inconclusive = mostly about -30% to -49%
#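 Secreted IL-1B measured by AlphaLISA bead assay after 16 h compound exposure of THP-1 cells; compounds (final up to 57.5 uM) added 1 h before LPS (250 ng/mL) and ATP (1.25 mM) stimulation; lower signal means less secretion.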
# Giardia kill: Small Molecules that selectively kill Giardia lamblia: qHTS; hit rate 0.15% among 340,000; Giardia lamblia trophozoite viability; activity change, % at 7.66 µM, hits read low; AID 540267, 2011; in the data active = activity change below about -80%; inconclusive = between about -30% and that limit;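 note: parasites exposed to compound for two days anaerobically before the ATP read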
#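 Killing of trophozoites was scored by loss of ATP luminescence after a 48 hrs anaerobic exposure to compounds at 37 deg C, using 100 cells per well.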
# TDP1 cell CPT: qHTS for Inhibitors of human tyrosyl-DNA phosphodiesterase 1 (TDP1): qHTS in cells in presence of CPT | chicken DT40 Tdp1-/-;hTDP1 cells + 20 nM CPT, ATP luminescence, 48 h | Potency, µM (series often up to 46.2 µM), inactives show top-dose activity change, negative = growth inhibition, hits mostly inhibitors | hit rate 12% among 420,000 | AID 686979, 2013; note: potency is the fitted concentration of half-maximal effect; nearly all actives have a fitted effect of over 55% in size
#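 Cell growth measured by CellTiter-Glo luminescence after a minimum 48 h, 37 C compound exposure with 20 nM CPT in Tdp1-knockout DT40 cells stably expressing hTDP1, seeded 400/well; qHTS titration format.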
# ELG1 repair inh: qHTS screen for small molecules that inhibit ELG1-dependent DNA repair in human embryonic kidney (HEK293T) cells expressing luciferase-tagged ELG1 | AID 504467, 2011 | Potency, µM (highest dose often 46.1 µM), without a hit: top-dose activity change, negative = inhibition, most hits filed as inhibitors | hit rate 2.3% among 330,000 | HEK293T ELG1-luciferase reporter, luminescence, 16 h; DNA damage induced by 5-fluorouridine; note: potency is the fitted concentration of half-maximal effect; nearly all actives have a fitted effect of over 55% in size
#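 DMSO vehicle served as the neutral condition. Each well held 2,000 cells given 5-fluorouridine plus compound; after 16 hr at 37 °C/5% CO2, ONE-Glo was added and luciferase measured 30 min later.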
# An asterisk follows results filed as active; ? = inconclusive; · = not tested or not shown. Unless noted, calls come from the whole dose curve; as a rule, active = well fitted curve in the direction sought with a large enough effect; inconclusive = small, poorly fitted or top-dose-only effect, or another doubt; inactive = no such curve, though single readings can be large; an effect the other way counts as inactive or inconclusive. % is set by controls: 0 for no effect and ±100 for the full control effect.
SMILES,TDP1 inh,DT40 TDP1 no CPT,IL-1B inflam inh,Giardia kill,TDP1 cell CPT,ELG1 repair inh
O=C(c1cc(C2CC2)nc2ccccc12)N1N=C(C(F)F)CC1(O)C(F)F (stereo unspecified),-2%,?,13,14,?,3%
O=C(Nc1ncc(Cc2ccc(Cl)cc2)s1)c1ccc2c(c1)CC(c1ccccc1)OC2=O (stereo unspecified),2%,7.3µM*,·,·,4.6µM*,·
COc1ccc(-c2cc3ccccc3oc2=O)cc1NC(=O)c1ccc([N+](=O)[O-])o1,-5%,15µM*,-9,-94*,21µM*,-9%
CCCCC1=NN2CCS(=O)(=O)N=C2S1,5%,3%,3,-9,8%,3%
CC1=CC(C)(C)NC(=S)N1c1cccc2ccccc12,2%,26µM*,0,-5,?,-9%
COc1ccc(-c2sc(Nc3ccccc3)n[n+]2-c2ccccc2)cc1Br,·,15µM*,?,4,23µM*,?
CC(C)(C)OC(=O)CC[C@@H](C(=O)N1CCN(C(=O)OC(C)(C)C)CC1)n1cc(C(CO)NC(=O)OC(C)(C)C)nn1 (stereo partly specified),5%,2%,-5,32,-37%,-10%
O=C(O)C1C=CC(C(=O)O)c2ccccc21 (stereo unspecified),·,-1%,0,·,0%,·
Cc1cccc2sc(N(CCN(C)C)C(=O)/C=C/c3cccs3)nc12,0%,18µM*,-93*,13,16µM*,-18%
O=C(c1ccc(Cl)cc1)N1CCC2CC1c1cc(-c3ccccc3)ccc12 (stereo unspecified),·,-23%,-18,0,16µM*,·
O=C(CSc1nnc(-c2ccncc2)o1)Oc1ccccc1,-3%,-9%,5,-7,-1%,2%
Cc1noc(C)c1NC(=O)N(C)C[C@H]1OCCCC[C@@H](C)Oc2ccc(NC(=O)c3ccccc3)cc2C(=O)N([C@H](C)CO)C[C@@H]1C,·,-19%,-14,·,?,·
CCO[C@@H]1OC(C(=O)N2CCOCC2)=C[C@H](C(C)(C)C)[C@H]1CCCO,·,1%,14,-18,-27%,·
C=CS(=O)(=O)N(Cc1ccccc1Br)[C@H](CO)CC(C)C,·,10µM*,?,-2,23µM*,·
Cc1sc2ncnc(N3CCC(C(=O)N(C)CC(=O)Nc4ccccc4Br)CC3)c2c1C,6%,?,?,-4,?,?
CCOC(=O)C1CCN(C(=O)C2CCN(S(=O)(=O)c3ccc4c(c3)CC(C)N4C(C)=O)CC2)CC1 (stereo unspecified),2%,-26%,17,23,?,10µM*
CCC(CC)c1nn2c(=O)cc(COc3ccc(NC(=O)c4ccc(C)cc4)cc3)nc2s1,4%,-20%,·,·,?,·
COc1ccccc1-c1nnc2sc(COc3ccccc3)nn12,7%,-27%,-11,4,-18%,?
CC(C)Nc1ccc(Nc2ccnc3cc4ccccc4cc23)cc1,11%,7.3µM*,-107*,-2,8.2µM*,29%
Clc1ccc(C(c2nnnn2C2CCCC2)N2CCN(c3nc4ccccc4s3)CC2)cc1 (stereo unspecified),·,-21%,-5,17,-6%,·
COc1ccc(C(C(=O)NC2CCCCC2)N(C(=O)c2sc(C)nc2C)c2ccccc2)cc1 (stereo unspecified),3%,-24%,28,-1,9%,-12%
CCOC(=O)N1CCN(c2ncnc3scc(-c4ccccc4)c23)CC1,·,8.2µM*,-1,-2,15µM*,?
CCN(CC)c1ccc(NC(=O)c2cccc(OC)c2)c(C)c1,2%,?,-21,11,29µM*,1%
COc1ccc2oc(=O)c(C(=O)NCc3ccc(C)cc3)cc2c1,·,?,-4,6,-23%,13%
CCCCCn1c(C(C)NC(=O)CCC)nc2ccccc21 (stereo unspecified),3%,18µM*,25,-15,12µM*,-6%
SMILES,TDP1 inh,DT40 TDP1 no CPT,IL-1B inflam inh,Giardia kill,TDP1 cell CPT,ELG1 repair inh
O=C(CCc1ccccc1)NC1(Cc2ccccc2)CCN(CCCc2ccccc2)C1=O (stereo unspecified),-4%,8.2µM*,-15,-19,16µM*,?
COc1cc(NC(=O)c2ccc([N+](=O)[O-])cc2)c(OC)cc1NC(=O)CC(C)C,2%,11%,-7,-23,1%,9%
COc1ccccc1NC(=O)CSc1nnc(COc2ccc(Cl)cc2)n1Cc1ccco1,5%,15µM*,?,1,21µM*,?
O=c1c2ccccc2nc(SCCN2CCCCC2)n1CCc1ccccc1,3%,21µM*,-60*,-5,?,4%
Cn1cc([C@]2(O)C(=O)Nc3ccccc32)c2ccccc21,·,9%,24,·,4%,·
CC(OC(=O)CCN=C1NS(=O)(=O)c2ccccc21)C(=O)Nc1ccc(F)cc1 (stereo unspecified),0%,-11%,-10,-6,-4%,-6%
CCOC(=O)c1nn(-c2ccc(F)cc2)c2c1CC/C2=C/c1ccccc1,-2%,0%,-11,3,-23%,11%
COCCn1nnnc1CN(CCc1ccccc1)Cc1cc2ccc(C)cc2[nH]c1=O,5%,26µM*,0,3,?,?
O=C(NC(=S)NC1CCN(Cc2ccccc2)CC1)c1ccc(F)cc1,·,15µM*,-26,-6,?,-23%
Clc1cccc(-c2nn3c(-c4ccncc4)nnc3s2)c1,4%,·,·,·,·,1%
CCOCCCNC(=O)c1ccc(-n2c(-c3ccccc3)cc3c2CCCC3)cc1,6%,8.2µM*,·,·,9.2µM*,·
Cn1c(CO)c(-c2ccccc2)c2cc([N+](=O)[O-])ccc21,7%,?,0,0,-19%,-26%
COc1ccc(CNC(=O)C[C@@H]2C[C@H]3c4cc(NC(=O)NC5CCCC5)ccc4O[C@H]3[C@H](CO)O2)cc1,·,13µM*,70,·,?,·
CC1=C(/C=C/C(C)=C/C=C/C(C)=C\C=O)C(C)(C)CCC1,14%,·,·,·,·,·
Cc1ccc(CNC(=O)c2ccc(CS(=O)Cc3ccccc3Cl)o2)cc1 (stereo unspecified),3%,-25%,-15,-1,?,2%
O=[N+]([O-])c1ccc(Nc2c3ccccc3nc3ccccc23)cc1,10%,?,-3,4,?,?

# Source: PubChem BioAssay (National Center for Advancing Translational Sciences (NCATS))
